# From PubChem BioAssay AID2410 (Southern Research Specialized Biocontainment Screening …, 2010)
# Among all 2,500 compounds or so, about 2,100 (84%) were called active.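 How the source made its calls: active means toxic compounds, whose cell viability fell below 70% of untreated control cells; inactive means the rest.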 The set was probably picked from earlier hits. Not all results are given here. Potency and affinity values are given separately.
# Assay: viability of uninfected HEp-2 cells – cell-based, HTS, cytotoxicity control for RSV inhibitor project, dose response (AID 2410);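 further: cells exposed to compound for six days before readout; 100% = median signal of untreated cell control wells on each plate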
# Settings: HEp-2 viability, luminescence, cytotoxicity counter-screen; series mostly up to 50 µM; viability: at the top concentration
row,SMILES,viability
1,COCCN(C(=O)CSc1nnc(-c2ccc(C)c(C)c2)o1)c1c(N)n(CC(C)C)c(=O)[nH]c1=O,96.8% (inactive)
2,COc1ccc2[nH]c3c(=S)nc[nH]c3c2c1,94.1% (inactive)
3,c1ccc(N2CCN(Cc3nc4ccccc4[nH]3)CC2)nc1,91.6% (inactive)
4,CC(=O)Nc1ccc(NC(=O)C(C)OC(=O)c2ccccc2C(=O)c2ccc(Cl)c([N+](=O)[O-])c2)cc1 (configuration not stated),96.1% (inactive)
5,O=C(OCC(=O)N1CCCC1=O)c1ccc(Cl)cc1[N+](=O)[O-],88.1% (inactive)
6,COc1ccc(C(=O)NCC(=O)N/N=C/c2c(C)[nH]c3ccccc23)cc1OC,86.3% (inactive)
7,COc1cc(O)cc(O)c1C(=O)/C=C/c1ccccc1,74.6% (inactive)
8,COc1ccc(C(CNC(=S)NCc2ccccc2)N2CCCC2)cc1 (configuration not stated),81.7% (inactive)
9,COC(=O)C1=C(C)N(Cc2ccccc2)C(=O)N[C@H]1c1ccc(Br)cc1,73% (inactive)
10,CC(=O)Nc1ccc(C(=O)OCc2ccc(Cl)cc2)cc1,90.8% (inactive)
11,COc1cc(/C=N/N=C(\N)c2nonc2N)cc(OC)c1OC,110% (inactive)
12,COc1cccc(/C=N/N=C(\N)c2nonc2N)c1O,85.2% (inactive)
13,C/C(N)=C(/C#N)C(=O)COc1ncnc2ccccc12,117% (inactive)
14,C/C(N)=C(/C#N)C(=O)COC(=O)c1cccc(C)c1O,107% (inactive)
15,C/C(N)=C(/C#N)C(=O)COc1ncnc2ccc(Br)cc12,104% (inactive)
16,Cc1c(NC(=O)CN2C(=O)NC3(CCCCC3C)C2=O)cccc1[N+](=O)[O-] (configuration not stated),85.9% (inactive)
17,Fc1cccc(Nc2nc(-c3ccncc3)nc3ccccc23)c1,88.5% (inactive)
18,COc1ccc(/C(C)=N/NC(=O)CN(c2ccc(OC)cc2)S(=O)(=O)c2ccccc2)cc1,99.9% (inactive)
19,Cc1nc2nc(-c3ccccc3)nn2c(C)c1Cl,87% (inactive)
20,O=C(c1cc(-c2ccc(Cl)cc2Cl)on1)N1CCOCC1,94.3% (inactive)
21,Cc1ccc(-c2nc(CCN3C(=O)c4ccccc4C3=O)cs2)cc1,87.1% (inactive)
22,Cc1ccc2c(n1)sc1c(-c3ccc(Br)cc3)c(C#N)c(N)nc12,78.3% (inactive)
23,Nc1ccc(Br)c2c1C(=O)c1ccccc1C2=O,109% (inactive)
24,COc1ccc(N(C)C(=O)C2CCCN2S(=O)(=O)c2cccc3nsnc23)c(OC)c1 (configuration not stated),90.5% (inactive)
25,COc1ccc(NC(=O)c2cccs2)c([N+](=O)[O-])c1,97% (inactive)
26,COc1ccccc1CNC(=O)C1CCN(S(=O)(=O)c2cccc3nonc23)CC1,96.9% (inactive)

row,SMILES,viability
1,C/C(NC(=O)c1cccc(F)c1)=C1/C(=O)C[C@@H]2[C@H]1C2(C)C,110% (inactive)
2,C/C(N)=C(/C#N)C(=O)CN1C(=O)NC(Cc2c[nH]c3ccccc23)C1=O (configuration not stated),79.4% (inactive)
3,O=C(Nc1ccon1)c1sc2ccccc2c1Cl,92.8% (inactive)
4,CS(=O)(=O)NNC(=O)c1cc2cc3ccccc3nc2s1,95.5% (inactive)
5,O=C(Nc1ccc(Cl)cc1)N1CCc2[nH]c3ccccc3c2C1,83.2% (inactive)
6,CCC(=O)Nc1nc(C)c(-c2csc(Nc3ccccn3)n2)s1,97.5% (inactive)
7,Cc1cc(Nc2cccc(F)c2)nc(-c2ccccc2O)n1,74.5% (inactive)
8,Cc1cc(Nc2cccc(Cl)c2)nc(-c2ccccc2O)n1,86% (inactive)
9,CC1CCCN(C(=O)COC(=O)c2ccc3[nH]c4c(c3c2)CCCC4)C1 (configuration not stated),79.3% (inactive)
10,Cc1cccc(C)c1N=Cc1c(O)n(-c2nccs2)c(=O)c2ccccc12,70.9% (inactive)
11,COc1ccccc1NCC(=O)Nc1cc(S(=O)(=O)N2CCOCC2)ccc1N1CCOCC1,97.8% (inactive)
12,Cc1ccnc(NC(=O)c2cccc(S(=O)(=O)N3CCN(c4ccccc4)CC3)c2)c1,86% (inactive)
13,O=C(NCc1ccccc1Cl)C1CCN(S(=O)(=O)c2cccc3nonc23)CC1,76.8% (inactive)
14,COc1ccc2o/c(=N\O)c(C(=O)Nc3ccccc3OC)cc2c1,86.3% (inactive)
15,COc1ccc(C(=O)N/C(=C/c2cccs2)c2nc3ccccc3[nH]2)cc1OC,77.7% (inactive)
16,CSc1nc(N2CCOCC2)nc2ccc(C)cc12,94.1% (inactive)
17,O=C1c2ccccc2C(=O)N1CCCCN(C(=O)c1cc2ccccc2oc1=O)c1ccc(Cl)cc1,76.2% (inactive)
18,COc1ccccc1CNC(=O)C(NS(=O)(=O)c1cccc2nsnc12)C(C)C (configuration not stated),110% (inactive)
19,CCC(C)n1ncn(-c2ccc(N3CCN(c4ccc(OCC5COC(Cn6cncn6)(c6ccc(Cl)cc6Cl)O5)cc4)CC3)cc2)c1=O (configuration not stated),102% (inactive)
20,Brc1cnc(N2CCOCC2)nc1N1CCCCC1,72.1% (inactive)
21,CCOc1ccc(CNC(=O)CCCn2nc(CC)n3c(cc4occc43)c2=O)cc1,70.5% (inactive)
22,N#Cc1ccccc1Cn1c(=O)oc2ccccc21,94.8% (inactive)
23,COC(=O)c1ccc(Oc2nc(N3CCCCC3)nc(N3CCOCC3)n2)cc1,90.4% (inactive)
24,CCCCNC(=O)CC1N=C2c3ccccc3N=C(SCC(=O)Nc3ccc(OC)cc3)N2C1=O (configuration not stated),94.3% (inactive)
25,O=C(/C=C/c1ccc(O)c(O)c1)OC1C(O)CC(OC(=O)/C=C/c2ccc(O)c(O)c2)(C(=O)O)CC1O (configuration not stated),84.3% (inactive)
26,N#Cc1ccccc1NC(=O)c1ccc2c(Cl)c3c(nc2c1)CCCC3,96.1% (inactive)
